From PubChem BioAssay
Shiga inhibitor: inhibitors of Shiga toxin in Vero cells; Vero cells, Shiga toxin protein synthesis inhibition reporter; inhibition, % at 38.7 µM; actives 9.2% (n = 290,000); in the data active = inhibition mostly above about 28%, no sharp cut-off; inactive = mostly below about 43%; also: 0% is about no effect
FMDV inh: foot and mouth disease virus antiviral activity | FMDV antiviral cell-based qHTS | Potency, µM (top dose mostly 57.9 µM), inactives show at the top dose activity change, negative = inhibition, actives largely listed as inhibitors | actives 1.2% (n = 410,000) | AID 1159524; calls by dose curve; tested in HEK293T cells; also: read-out not given here; potency is read from the fitted curve at half-maximal effect; % is scaled to controls: 0 for no effect and ±100 for the full control effect; nearly all actives have a fitted effect of over 45% in size
CHX counter: affects cycloheximide protein synthesis inhibition readout, counter-screen. cell reporter, cycloheximide protein synthesis inhibition counterscreen. max response, %. actives 12% (n = 300,000); in the data active = max response mostly above about 13%, no sharp cut-off; inactive = mostly below about 14%; also: read at 38.3 µM for the half of the compounds with a filed dose; 0% is about no effect
Sm TGR inh: S. mansoni TGR enzyme inhibition; AID 485364; actives 3% (n = 360,000); purified TGR, DTNB reduction, TNB absorbance 405 nm; Potency, µM (series often up to 114 µM), without a hit: at the top dose activity change, negative = inhibition, actives largely listed as inhibitors; active = well fitted inhibition curve with a large enough effect; inconclusive = small, poorly fitted or top-dose-only effect; inactive = no such curve, though single readings can be large or run the other way; also: potency is read from the fitted curve at half-maximal effect; % is scaled to controls: 0 for no effect and ±100 for the full control effect; nearly all actives have a fitted effect of over 60% in size
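Kinetic colorimetric format: TGR-catalysed, NADPH-driven DTNB reduction monitored via TNB absorbance. Enzyme dispensed at 20 nM; compound exposure 15 min at room temperature before reaction start.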
The depositor's hits bear a star. A selection: hits, their analogues and other compounds. The true share with any hit is near 12%.

What do the screens show for `COc1ccccc1N1CCN(CC(=O)c2ccc3ccn(C(C)=O)c3c2)CC1`?
Shiga inhibitor: -3.3; FMDV inh: -11.8%; CHX counter: -1.9; Sm TGR inh: 25.1µM*

Results for c1ccc2c(C3=NNC(=NC4CC4)SC3)c[nH]c2c1 ?
Shiga inhibitor: 16.5; FMDV inh: -61.0%; CHX counter: 38.0*; Sm TGR inh: 7.3%

Results for COc1ccc(NC(=O)c2cccc(NS(=O)(=O)c3ccccc3)c2)cc1 ?
FMDV inh: 31.5%; CHX counter: -1.1; Sm TGR inh: 4.0%

What do the screens show for `Nc1ccc(SCc2nc3cccc4c3n2CCC4)cc1`?
Shiga inhibitor: 55.2*; FMDV inh: 37.3%; CHX counter: 25.1*; Sm TGR inh: -14.3%

Results for COc1ccc(NC(=O)NN2CCOCC2)cc1OC ?
Shiga inhibitor: -6.0; FMDV inh: -5.2%; CHX counter: 7.9

How did Cc1cccc(NCc2ccccc2O)c1C do in these assays?
Shiga inhibitor: -1.4; FMDV inh: 8.1%; CHX counter: 11.7; Sm TGR inh: 6.3%

How did COc1ccc2c(Cl)c(C(=O)N/N=C/c3cccnc3)sc2c1 do in these assays?
Shiga inhibitor: 47.1*; FMDV inh: 9.8%; CHX counter: 19.9*; Sm TGR inh: 4.2%

What do the screens show for `COc1cccc(CN2C(=O)c3ccccc3Sc3ccc(C(=O)NCc4ccccc4)cc32)c1`?
FMDV inh: 3.7%; Sm TGR inh: 16.4%

Results for CN(C)CCCN(C(=O)c1ccc2ccccc2c1)c1nc2cc3c(cc2s1)OCO3 ?
Shiga inhibitor: -17.4; FMDV inh: -9.0%; CHX counter: -2.5; Sm TGR inh: -0.8%

What do the screens show for `N#CCCn1c(=O)c(CCc2ccccc2)nc2cnc(Nc3ccccc3)nc21`?
FMDV inh: -4.6%

Results for O=C(Cc1cccs1)NCc1ccco1 ?
Shiga inhibitor: 10.4; FMDV inh: 6.9%; CHX counter: -3.2; Sm TGR inh: -30.1%

How did O=C(CSc1n[nH]c(-c2ccccc2Cl)n1)N1CCN(c2ccc(F)cc2)CC1 do in these assays?
FMDV inh: 0.0%; Sm TGR inh: -2.6%

How did O=C(CN1C(=O)COc2ccc(S(=O)(=O)N3CCCC3)cc21)N1CCN(c2ccccc2F)CC1 do in these assays?
FMDV inh: 0.2%; Sm TGR inh: -0.1%

Results for Cc1ccc(-c2nnn(CC(=O)O)n2)cc1 ?
Shiga inhibitor: 2.2; FMDV inh: 7.9%; CHX counter: -3.3; Sm TGR inh: -8.7%

Results for O=C(Nc1ccccc1)c1ccc(S(=O)(=O)Nc2cccc(O)c2)cc1 ?
Shiga inhibitor: -23.9; FMDV inh: -21.0%; CHX counter: -1.1; Sm TGR inh: -2.7%

What do the screens show for `COc1ccc(S(=O)(=O)Nc2cc(Sc3ncn[nH]3)c(O)c3ccccc23)cc1`?
Shiga inhibitor: 42.5; CHX counter: 41.8; Sm TGR inh: 0.501µM*

Results for CC(C)CC(=O)Nc1cccc(-c2nc3ccccc3o2)c1 ?
Shiga inhibitor: 61.6*; FMDV inh: 19.3%; CHX counter: 22.1*; Sm TGR inh: 2.2%

How did C=CCn1c(SCC(=O)N2CCCC2)nc2scc(-c3cccs3)c2c1=O do in these assays?
Shiga inhibitor: -7.6; FMDV inh: -26.2%; CHX counter: -0.8; Sm TGR inh: 3.7%

How did c1ccc(-c2nnc(CN3CCN(c4ccccn4)CC3)o2)cc1 do in these assays?
FMDV inh: 2.4%; Sm TGR inh: -12.6%

Results for COc1ccc(-n2nc(C(=O)NCc3ccc(F)cc3Cl)c3c4ccccc4n(C)c3c2=O)cc1Cl ?
FMDV inh: -16.6%; Sm TGR inh: -2.8%

What do the screens show for `Cc1ccc(Sc2c(C)nn(C(C)(C)C)c2OC(=O)CC(C)C)cc1`?
FMDV inh: inconclusive; Sm TGR inh: -14.4%

Results for Cc1ccc(S(=O)(=O)Nc2cccc(-c3ccc(N4CCCCC4)nn3)c2)s1 ?
FMDV inh: 20.5%; Sm TGR inh: 1.3%

Results for N/C(=N\OC(=O)Cc1cccs1)c1ccccc1 ?
Shiga inhibitor: 59.2*; FMDV inh: 60.8%; CHX counter: 27.9*; Sm TGR inh: -12.1%

What do the screens show for `O=C(N/N=C\C=C\c1ccc2c(c1)OCO2)c1cccnc1`?
Shiga inhibitor: 78.0*; FMDV inh: 35.8%; CHX counter: 17.6*; Sm TGR inh: -10.6%

How did O=C(CCSc1ccc(Cl)c(Cl)c1)NC12CC3CC(CC(C3)C1)C2 do in these assays?
Shiga inhibitor: 77.3; FMDV inh: 5.5%; CHX counter: 27.1*; Sm TGR inh: -2.9%

What do the screens show for `Cn1c(CNC(=O)c2ccccc2F)cc2ccccc21`?
Shiga inhibitor: -1.5; FMDV inh: 15.1%; CHX counter: 15.6*; Sm TGR inh: -0.9%

Results for C[C@@H]1O[C@@H](O[C@H]2CC[C@@H](O[C@H]3[C@H](O)C[C@H](c4ccc5c(c4O)C(=O)C4=C(C5=O)[C@@]5(O)C(=O)C[C@](C)(O[C@H]6CC[C@H](O[C@H]7C=CC(=O)[C@H](C)O7)[C@H](C)O6)C[C@@]5(O)C=C4)O[C@@H]3C)O[C@H]2C)C=CC1=O ?
Shiga inhibitor: -20.7; CHX counter: -18.1

What do the screens show for `CCN1CCN(c2ccc(NC(=O)c3cccc(N4CCCC4=O)c3)cc2)CC1`?
Shiga inhibitor: 58.3; FMDV inh: 25.7%; CHX counter: 24.9*; Sm TGR inh: -21.4%

How did CC1=NN(/C(=N\c2nnc(C)s2)Nc2ccc(C(C)(C)C)cc2)[C@H](c2ccc(C)cc2)S1 do in these assays?
Shiga inhibitor: 27.2*; FMDV inh: -16.6%; CHX counter: 10.2; Sm TGR inh: -1.3%

What do the screens show for `Cc1nn(-c2ccccc2)c(Cl)c1/C=N/NC(=O)c1ccc(CNc2ccccc2)o1`?
Shiga inhibitor: 44.5*; FMDV inh: 10.7%; CHX counter: 25.3*; Sm TGR inh: -0.6%

What do the screens show for `CCOC(=O)CC(NC(=O)Cc1cccs1)c1ccccc1Cl` (stereo not given)?
Shiga inhibitor: 2.1; FMDV inh: 41.4%; CHX counter: 7.6; Sm TGR inh: 89.1µM*

Results for Cc1n[nH]c(C)c1S(=O)(=O)N(CC(=O)Nc1ccc2c(c1)OCCO2)c1ccc(C(C)C)cc1 ?
Shiga inhibitor: 9.8; FMDV inh: inconclusive; CHX counter: 26.0*; Sm TGR inh: 1.2%

What do the screens show for `CC(C)C(=O)Nc1ccc(-c2csc(-c3ccccc3)n2)cc1`?
Shiga inhibitor: 81.2*; FMDV inh: 19.3%; CHX counter: 60.9*; Sm TGR inh: 1.0%

Results for O=C(CCN1C(=O)c2ccccc2S1(=O)=O)Nc1ccc2c(c1)OCCO2 ?
Shiga inhibitor: 37.4; CHX counter: 34.2*; Sm TGR inh: -3.4%

Results for COc1ccc(C(=O)Cn2c(=O)n3nc(CCn4nc(C)cc4C)nc3c3cc(OC)c(OC)cc32)cc1 ?
FMDV inh: -9.2%; Sm TGR inh: 8.6%

How did Cc1ccc(C(=O)c2cn(Cc3cccc(Cl)c3)c3nc(C)ccc3c2=O)cc1 do in these assays?
FMDV inh: -21.4%; Sm TGR inh: -4.2%

How did CN1/C(=C/C(=O)C2CCC2)Sc2ccccc21 do in these assays?
Shiga inhibitor: 138.8*; CHX counter: 56.6*; Sm TGR inh: 0.0%

Results for CC(=O)Nc1ccc(OCC(O)Cn2ccnc2)cc1 (stereo not given) ?
Shiga inhibitor: 78.0*; FMDV inh: inconclusive; CHX counter: 35.3*; Sm TGR inh: 13.6%

How did Cc1ccccc1N1CCN(C(=O)c2ccc(Oc3ccc(C(F)(F)F)cn3)cc2)CC1 do in these assays?
Shiga inhibitor: -2.7; FMDV inh: inconclusive; CHX counter: -2.6; Sm TGR inh: -9.1%

Results for CN(/N=C/c1ccccc1O)C(=S)c1ccccc1 ?
Shiga inhibitor: 77.0; FMDV inh: 47.3%; CHX counter: 24.7*; Sm TGR inh: 4.2%
